Shown are actives, neighbours in structure and some others; about 6.2% of the full set was active somewhere.
Cardio protect: cardioprotection against H2O2-induced cell death, primary screen, uHTS, H9c2 cells, ATPLite luminescence. H9c2 cardiomyocytes, H2O2 injury protection, 2 h. protection from H2O2 cell death, % at 20 µM. hit rate 0.63% among 360,000. AID 588492, 2011;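 active = compounds giving at least 50% protection of heart cells from peroxide-induced death in the single-dose screen, raw or plate-pattern-corrected value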;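 also: 0% = DMSO wells with peroxide and 100% = DMSO wells without peroxide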
SUMO Mot1 rescue: yeast Mot1-301 growth rescue at high temperature, primary screen, SUMOylation pathway inhibitor project, S. cerevisiae, ATP luminescence, 38.5C. S. cerevisiae Mot1-301 growth rescue; percent above DMSO median, 100 means doubled. growth rescue, % at 18.8 µM. hit rate 1% among 320,000. AID 2716, 2010;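 active = every valid replicate shows activation above 250% relative to neutral control wells; inactive = the rest, any valid replicate at or below 250%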;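 also: OY570 slx delta 5 strain wells were the positive control but not used for scaling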
AHR activator: AHR activators, primary screen, cell-based, luminescence, luciferase reporter, human; Aryl hydrocarbon receptor (Homo sapiens), P35869; AHR-responsive luciferase reporter cells; activation, % at 5 µM; hit rate 2.5% among 320,000; AID 2796, 2010; in the data active = activation above about 47%;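 also: 0% = vehicle wells and 100% = reference agonist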
AI-2 QS mod: Vibrio harveyi AI-2 quorum sensing modulators, primary screen, JMH597 strain, luminescence/OD600 ratio. Vibrio harveyi JMH597 AI-2 luminescence/OD600 ratio, 9 h; hits give low values; strain lacks LuxN and CqsS sensors; 0 = neutral-control median. activity change, % at 7.5 µM. hit rate 0.4% among 300,000. AID 2094, 2009; in the data active = activity change below about -75%, passing the limit was not always enough;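 also: luminescence divided by OD600 gain over 9 h not by final OD600 alone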
NTR1 ag: agonists of human NTR1, primary screen, imaging, U2OS cells, beta-arrestin-GFP, high content | NTR1-U2OS beta-arrestin-GFP spot imaging, agonist mode | activation, % at 20 µM | hit rate 0.17% among 330,000;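 active = activation at or above 40% of the spot to cytoplasm intensity ratio, with at least 20 cells analyzed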;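 also: 0% = DMSO without peptide and 100% = 100 nM NTR1 peptide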
Target sequence (P30989 whole entry, looked up): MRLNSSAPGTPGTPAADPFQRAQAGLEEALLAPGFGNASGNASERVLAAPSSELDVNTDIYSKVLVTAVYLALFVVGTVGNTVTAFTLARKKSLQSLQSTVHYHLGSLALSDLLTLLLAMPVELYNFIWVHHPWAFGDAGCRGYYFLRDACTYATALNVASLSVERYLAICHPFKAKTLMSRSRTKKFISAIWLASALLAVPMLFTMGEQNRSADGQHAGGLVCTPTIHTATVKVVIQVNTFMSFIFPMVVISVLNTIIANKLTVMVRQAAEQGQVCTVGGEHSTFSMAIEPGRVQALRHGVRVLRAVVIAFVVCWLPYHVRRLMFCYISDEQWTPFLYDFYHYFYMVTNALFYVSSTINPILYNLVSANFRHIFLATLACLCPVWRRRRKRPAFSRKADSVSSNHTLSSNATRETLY
NR3A LBD binder: binders of NR3A ligand-binding domain, primary screen, biophysical, differential scanning fluorimetry, uHTS; AID 1259313, 2017; NR3A LBD differential scanning fluorimetry, Tm shift; 0% = protein alone, 100% = glycine-bound protein; Tm shift relative to glycine control, % at 25 µM; hit rate 2.5% among 340,000;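 active = melting temperature shift of at least 10% of the positive control shift, at one fixed dose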
* hit, by the source's call.

How did CCOc1ccccc1NC(=O)CC1Nc2ccccc2NC1=O (centres undefined) do in these assays?
Cardio protect: 10; SUMO Mot1 rescue: -3; AHR activator: 78*; AI-2 QS mod: 14; NTR1 ag: 1; NR3A LBD binder: -2

Results for CC(C)N(C(=O)Cn1c(SCC(=O)NCc2ccc3c(c2)OCO3)nc2ccccc21)C(C)C ?
Cardio protect: -5; SUMO Mot1 rescue: 307*; AHR activator: 2; AI-2 QS mod: 16; NTR1 ag: 2; NR3A LBD binder: -5

Results for CC(C)c1ccc(NC(=O)C2CCCCN2S(=O)(=O)c2ccccc2)cc1 (centres undefined) ?
Cardio protect: -8; AHR activator: 5; NTR1 ag: -1; NR3A LBD binder: -7

What do the screens show for `CC(=O)c1c(C)nc(-c2ccccc2)nc1N`?
Cardio protect: -4; SUMO Mot1 rescue: -8; AHR activator: 77*; AI-2 QS mod: 13; NTR1 ag: -1; NR3A LBD binder: -1

What do the screens show for `O=C(CSC1=NC(=O)C(Cc2ccccc2)C(=O)N1)Nc1ncc(Br)cc1Br` (centres undefined)?
Cardio protect: -2; SUMO Mot1 rescue: 327*; AHR activator: 3; AI-2 QS mod: 0; NTR1 ag: 1; NR3A LBD binder: -2

What do the screens show for `O=c1c2ccccc2nc(-c2ccco2)n1CCc1ccc(O)cc1`?
Cardio protect: 45; SUMO Mot1 rescue: 41; AHR activator: 3; AI-2 QS mod: 11; NTR1 ag: -1; NR3A LBD binder: 0

How did C[C@@H]1CNC(=O)c2c(C(=O)Nc3cccc(Cl)c3)ncn21 do in these assays?
Cardio protect: 0

What do the screens show for `COc1cc(OC)cc(C(=O)Nc2ccc(N3CCN(C(=O)c4cccs4)CC3)cc2)c1`?
Cardio protect: 5; SUMO Mot1 rescue: 10; AHR activator: 53*; AI-2 QS mod: 22; NTR1 ag: 1; NR3A LBD binder: 2

How did COc1cccc(Nc2nc(-c3sc(NC(=O)CC(C)C)nc3C)cs2)c1 do in these assays?
Cardio protect: -6; SUMO Mot1 rescue: -1; AHR activator: 51*; AI-2 QS mod: 38; NTR1 ag: 0; NR3A LBD binder: -3

What do the screens show for `O=C(Nc1ccc2c(c1)OCO2)c1cccc(F)c1`?
Cardio protect: -1; SUMO Mot1 rescue: 300; AHR activator: 24; AI-2 QS mod: 6; NTR1 ag: -2; NR3A LBD binder: -21

What do the screens show for `Clc1ccc(-c2n[nH]c3c2CCCC3)cc1`?
Cardio protect: -1; SUMO Mot1 rescue: 25; AHR activator: 56*; AI-2 QS mod: 11; NTR1 ag: 1; NR3A LBD binder: -2

What do the screens show for `Cn1cc(/C=C2\SC(=O)N(c3ccc(O)cc3)C2=O)c2ccccc21`?
Cardio protect: -9; SUMO Mot1 rescue: -2; AHR activator: -9; AI-2 QS mod: -4; NTR1 ag: 25; NR3A LBD binder: 9

Results for Nc1ccc(C(=O)Nc2ccc3nc(-c4cccnc4)[nH]c3c2)cc1 ?
Cardio protect: 1; SUMO Mot1 rescue: -10; AHR activator: 3; AI-2 QS mod: 26; NTR1 ag: 1; NR3A LBD binder: 13*

Results for Cc1cc(C)cc(NC(=S)Nc2ccc3cn[nH]c3c2)c1 ?
Cardio protect: -1; AHR activator: 6; AI-2 QS mod: 13; NTR1 ag: 0; NR3A LBD binder: 15*

Results for Cc1c(F)cccc1NS(=O)(=O)c1ccc(N2CCCC2=O)cc1 ?
Cardio protect: -4; NR3A LBD binder: 1

What do the screens show for `COc1ccc(-c2nnc(S/C(=C/c3ccc(Cl)cc3)C(=O)O)o2)cc1`?
Cardio protect: -9; SUMO Mot1 rescue: 679*; AHR activator: 0; AI-2 QS mod: 11; NTR1 ag: 2; NR3A LBD binder: 2

Results for CC1C(=O)C(C)C(c2cc(Cl)ccc2O)NC1c1cc(Cl)ccc1O (centres undefined) ?
Cardio protect: -8; SUMO Mot1 rescue: 9; AHR activator: 3; AI-2 QS mod: -3; NTR1 ag: 60*; NR3A LBD binder: 27*

What do the screens show for `COc1ccc(CNC(=O)COC(=O)[C@@H]2CCCN2C(=O)c2cccs2)cc1`?
Cardio protect: -6; SUMO Mot1 rescue: 3; AHR activator: -1; NTR1 ag: -1; NR3A LBD binder: 2

How did O=C(Cn1cnc2ccccc2c1=O)c1ccccc1 do in these assays?
Cardio protect: 2; AHR activator: 48*; AI-2 QS mod: 9; NTR1 ag: 0; NR3A LBD binder: 1

What do the screens show for `COc1ccc2c(c1)cc(C(=O)N[C@H](C(=O)N1CCC[C@H]1C(=O)O)C(C)C)n2C`?
Cardio protect: -7; SUMO Mot1 rescue: 419*; AHR activator: 7; AI-2 QS mod: 19; NTR1 ag: -2; NR3A LBD binder: -2

How did CCOC(=O)c1cnn(-c2ccccn2)c1N do in these assays?
Cardio protect: -14; SUMO Mot1 rescue: -35; AHR activator: -5; AI-2 QS mod: 1; NTR1 ag: 1; NR3A LBD binder: 0

How did NS(=O)(=O)c1ccc(CCNC(=O)COC(=O)C2COc3ccccc3O2)cc1 (centres undefined) do in these assays?
Cardio protect: 2; SUMO Mot1 rescue: 97; AHR activator: -1; NTR1 ag: -3; NR3A LBD binder: 2

Results for COc1cc(NC(=O)c2ccco2)c(OC)cc1NC(=O)Nc1cccc(Cl)c1 ?
Cardio protect: 65*; SUMO Mot1 rescue: -2; AHR activator: -2; AI-2 QS mod: 6; NTR1 ag: 10; NR3A LBD binder: 22*

How did O=C(Oc1c(Cl)cc(Cl)c2cccnc12)c1ccco1 do in these assays?
Cardio protect: -4; SUMO Mot1 rescue: 218; AHR activator: 26; AI-2 QS mod: -88*; NTR1 ag: 6; NR3A LBD binder: -1

How did O=C(Nc1cccc(NC(=O)c2ccco2)c1)c1cccc(Br)c1 do in these assays?
Cardio protect: 9; SUMO Mot1 rescue: -4; AHR activator: 8; AI-2 QS mod: 11; NTR1 ag: 0; NR3A LBD binder: 15*

Results for CCOC(=O)c1c(Nc2ccccc2)sc(/C=C2\C=Nc3ccccc32)c1O ?
Cardio protect: 4; SUMO Mot1 rescue: -9; AHR activator: -5; AI-2 QS mod: 13; NTR1 ag: 5; NR3A LBD binder: -1

Assay outcomes (PubChem BioAssay)
